The results in this text go back to ChEMBL document CHEMBL3433997, “St. Jude Leishmania screening dataset” (2016).

One experiment has as its target Hexose transporter 1 (Plasmodium falciparum) (UniProt O97467). Kind of experiment: ST_JUDE_LEISH: Cytotoxicity at 2uM final concentration against transgenic Leishmania Mexicana promastigotes LmPfHT that are glucose transport deficient and complemented with the Plasmodium falciparum hexose transporter. Activity is measured by DNA content using SYBR green in vitro. The experiment is classed as functional.
In general, inhibition refers to the drop in the measured response relative to a control, in per cent. On to `CC(C)C[C@@H](C(=O)Nc1ccc(Cc2ccc(NC(=O)[C@H](CC(C)C)N(C)C(=O)OC(C)(C)C)cc2)cc1)N(C)C(=O)OC(C)(C)C`, for which the inhibition is -1.12%. Same read-out and setting: in the case of `Cc1cc(N[C@@H](C)C(=O)Nc2ccccc2)nc(NCCc2ccc(F)cc2)n1` it was 4.77%. Same read-out and setting: in the case of `O=C(Nc1cccc(-c2ccc(-c3nc4ccccc4[nH]3)cc2)c1)Nc1ccc2c(c1)OCO2` it was 1.8%; in that of `Oc1ccc(Nc2nc(NCC3CCCO3)c3ccccc3n2)cc1` (stereo unspecified), 6.25%; in that of `CC(=O)Nc1nc(C(=O)Nc2ccc(-c3cccc(-c4nc5cc(C(F)(F)F)ccc5[nH]4)c3)cc2)cs1`, 2.2%. The same measure, in the same setting: in the case of `CCCCCCCN1CC[C@@H](CCCc2ccnc3ccc(OC)cc23)[C@@H](CCN)C1` it was 2.34%; in that of `CCCCCN1CCC(NC(=O)c2ccc(C(=O)Nc3ccc(C(C)C)cc3)cc2)C1` (stereo unspecified), 1.41%.

On to `CC(C)Sc1nc(-c2ccccc2)nc2c1COC(C)(C)C2`, for which the inhibition is -2.02%. The same measure, in the same setting: in the case of `O=C(Cc1c[nH]cn1)Nc1cccc(-c2ccc(-c3nc4cc(C(F)(F)F)ccc4[nH]3)s2)c1` it was -3.59%; in that of `COc1ccc2[nH]c(C)cc(=NN=Cc3cc(OC)c(OC)cc3OC)c2c1`, 5.13%. Still for that read-out and setting: the same measure for `COc1ccccc1C1CC(c2ccc(Br)cc2)=NN1C(=O)c1ccccc1` (stereo unspecified): 2.02%; for `CCCCCCCC/C=C\CCCCCCCC(=O)NCc1ccc(O)c(OC)c1`: 7.4%; for `O=C(CCC1CCCCC1)NCCNc1cccc2ccccc12`: -0.34%. Same read-out and setting: in the case of `CC1CCN(c2nc(C(=O)Nc3ccc(F)cc3C(F)(F)F)c(C(C)C)s2)CC1` it was 2.16%.

Regarding `CC1CCc2c(C(=O)Nc3c(F)cc(F)cc3Br)csc2C1` (stereo unspecified), the inhibition was 0.02%.

Consider `CC(=O)Nc1cccc(Nc2nccc(Nc3ccc(Oc4ccccc4)cc3)n2)c1`, for which the inhibition is 2.76%. On the same count and under the same terms, in the case of `CC(=O)Nc1sc(C)c(C)c1CN1CCc2ccccc2C1` it was 0.49%; in that of `Cc1nc(N)nc(N)c1-c1ccc(Br)cc1`, 8.21%.

As to `CC(C)(O)CC(C)(C)c1cc(Cl)ccc1O`, the inhibition turned out to be 5.76%. The same measure, in the same setting: the same measure for `O=C(CCc1c[nH]cn1)Nc1ccc(-c2ccc(-c3nc4cc(F)ccc4[nH]3)cc2)cc1`: 1.73%; for `O=C(/C=C/c1ccc(Cl)c(Cl)c1)NCCCCCN1CCCN(C(=O)Nc2ccc(F)c(F)c2)CC1`: 2.88%. Same read-out and setting: in the case of `CCOc1ccc(Nc2cc(C)nc(Nc3ccc(OCC)cc3)n2)cc1` it was 2.01%. Same read-out and setting: the same measure for `O=C(NC1CC1)c1cnc(N2CCC(COc3cccc(F)c3)CC2)c(Cl)c1`: 2.54%; for `CS(=O)(=O)CCNCc1ccc(-c2ccc3c(Nc4ccc(Cl)cc4F)ccnc3c2)o1`: 3.39%. For `CC(C)C[C@H](NC(=O)c1cc2ccccc2s1)C(=O)N[C@H]1CCN(Cc2ccc(OC[C@@H]3CCCN3C)c(Cl)c2)C1`, the inhibition was 10.6%. Still for that read-out and setting: the same measure for `COc1ccc(C2CC(c3cccs3)=NN2C(=O)CNc2ccccc2F)cc1OC` (stereo unspecified): 1.72%.

In the next experiment the target is Glucose transporter (Leishmania mexicana) (UniProt O61059). Put plainly: ST_JUDE_LEISH: Cytotoxicity at 2uM final concentration against transgenic Leishmania Mexicana promastigotes LmGT2 that are glucose transport deficient and complemented with the L. Mexicana glucose transporter 2. Activity is measured by DNA content using SYBR green in vitro. It is filed as functional.
Turning to `COc1ccc2nccc([C@@H](O)CN3CCC(NCc4cc5ccccc5[nH]4)CC3)c2c1`, the inhibition was determined as 4.85%. The same measure, in the same setting: the same measure for `CCNC(=O)Nc1cccc(-c2ccc(-c3nc4cccc(C)c4[nH]3)s2)c1`: 0.03%. On the same count and under the same terms, in the case of `O=C(Nc1ccc(-c2cccc(-c3nc4cc(F)ccc4[nH]3)c2)cc1)Nc1ccc(F)c(F)c1F` it was 6.78%; in that of `Cc1cc(N)c2cc(NC(=O)c3cccc4ccccc34)ccc2n1`, 0%.

With `COc1cc(OC)cc(C(=O)N2CCOC(CCN3CCC(c4ccccc4)CC3)(c3ccc(Cl)c(Cl)c3)C2)c1` (stereo unspecified), the inhibition was -1.58%. The same measure, in the same setting: in the case of `COc1ccccc1N1CCN(CCCCNC(=O)c2ccc(NC(=O)c3ccc4ccccc4c3)cc2)CC1` it was -0.43%; in that of `COc1ccc(CCNC(C)Cc2ccc(C(=O)Nc3ccc(CC(C)NCCc4cccc(Cl)c4)cc3)cc2)cc1` (stereo unspecified), 0.32%; in that of `CCN(CCCN1CCCCC1)c1cc(C)nc(Nc2ccc(C)c(Cl)c2)n1`, 1.16%. Regarding `CCC(C)NS(=O)(=O)c1ccc2nc(Nc3ccc(C)c(Cl)c3)n(C3CCCCC3)c2c1` (stereo unspecified), the inhibition worked out at 4.46%.

Take `NC(=O)COc1c(C2CCN(CCN3CCC(CNC(=O)c4ccc(-c5ccc(C(F)(F)F)cc5)cc4)CC3)CC2)ccc2c1CCCC2`: the inhibition came to 3.32%. The same measure, in the same setting: in the case of `CC(C)N1CCC(Oc2ccc(CN3CCN(C(c4ccccc4)c4ccc(Cl)cc4)CC3)cc2)CC1` (stereo unspecified) it was 2.61%; in that of `O=C(Nc1ccc(Cl)cc1)Nc1ccc(-c2cccc(-c3nc4ccccc4[nH]3)c2)cc1`, -1.97%; in that of `O=S(=O)(NCCN1CCCC1)c1ccc(-c2ccc(CNC3Cc4ccccc4C3)cc2)s1`, 1.34%. The same measure, in the same setting: in the case of `Fc1cccc(C=NN=c2cc[nH]c3ccc(C(F)(F)F)cc23)c1` it was 5.06%; in that of `CC(C)C[C@@H](C(=O)Nc1ccc(Cc2ccc(NC(=O)[C@H](CC(C)C)N(C)C(=O)OC(C)(C)C)cc2)cc1)N(C)C(=O)OC(C)(C)C`, -0.46%; in that of `Cc1cc(N[C@@H](C)C(=O)Nc2ccccc2)nc(NCCc2ccc(F)cc2)n1`, 1.18%.

Take `O=C(Nc1cccc(-c2ccc(-c3nc4ccccc4[nH]3)cc2)c1)Nc1ccc2c(c1)OCO2`: the inhibition was 0.06%.

Turning to `Oc1ccc(Nc2nc(NCC3CCCO3)c3ccccc3n2)cc1` (stereo unspecified), the inhibition was determined as 1.86%. Same read-out and setting: in the case of `CC(=O)Nc1nc(C(=O)Nc2ccc(-c3cccc(-c4nc5cc(C(F)(F)F)ccc5[nH]4)c3)cc2)cs1` it was 0.81%; in that of `CCCCCCCN1CC[C@@H](CCCc2ccnc3ccc(OC)cc23)[C@@H](CCN)C1`, 0.84%.

Regarding `CCCCCN1CCC(NC(=O)c2ccc(C(=O)Nc3ccc(C(C)C)cc3)cc2)C1` (stereo unspecified), the inhibition is 1.46%. As to `CC(C)Sc1nc(-c2ccccc2)nc2c1COC(C)(C)C2`, the inhibition is -4.12%. The same measure, in the same setting: the same measure for `O=C(Cc1c[nH]cn1)Nc1cccc(-c2ccc(-c3nc4cc(C(F)(F)F)ccc4[nH]3)s2)c1`: -0.81%; for `COc1ccc2[nH]c(C)cc(=NN=Cc3cc(OC)c(OC)cc3OC)c2c1`: 6.18%.

`COc1ccccc1C1CC(c2ccc(Br)cc2)=NN1C(=O)c1ccccc1` (stereo unspecified): the inhibition was found to be 0.92%.

For the molecule `CCCCCCCC/C=C\CCCCCCCC(=O)NCc1ccc(O)c(OC)c1`, the inhibition was 5.67%. On the same count and under the same terms, the same measure for `O=C(CCC1CCCCC1)NCCNc1cccc2ccccc12`: -3.97%. Consider `CC1CCN(c2nc(C(=O)Nc3ccc(F)cc3C(F)(F)F)c(C(C)C)s2)CC1`, for which the inhibition is 2.29%. Consider `CC1CCc2c(C(=O)Nc3c(F)cc(F)cc3Br)csc2C1` (stereo unspecified), for which the inhibition is -0.61%. Regarding `CC(=O)Nc1cccc(Nc2nccc(Nc3ccc(Oc4ccccc4)cc3)n2)c1`, the inhibition is -0.82%. The same measure, in the same setting: the same measure for `CC(=O)Nc1sc(C)c(C)c1CN1CCc2ccccc2C1`: -1.3%; for `Cc1nc(N)nc(N)c1-c1ccc(Br)cc1`: 7.53%; for `CC(C)(O)CC(C)(C)c1cc(Cl)ccc1O`: 4.82%. On the same count and under the same terms, in the case of `O=C(CCc1c[nH]cn1)Nc1ccc(-c2ccc(-c3nc4cc(F)ccc4[nH]3)cc2)cc1` it was 1.81%; in that of `O=C(/C=C/c1ccc(Cl)c(Cl)c1)NCCCCCN1CCCN(C(=O)Nc2ccc(F)c(F)c2)CC1`, 6.1%; in that of `CCOc1ccc(Nc2cc(C)nc(Nc3ccc(OCC)cc3)n2)cc1`, 1.02%.

As to `O=C(NC1CC1)c1cnc(N2CCC(COc3cccc(F)c3)CC2)c(Cl)c1`, the inhibition worked out at 0.22%. The same measure, in the same setting: in the case of `CS(=O)(=O)CCNCc1ccc(-c2ccc3c(Nc4ccc(Cl)cc4F)ccnc3c2)o1` it was 4.36%; in that of `CC(C)C[C@H](NC(=O)c1cc2ccccc2s1)C(=O)N[C@H]1CCN(Cc2ccc(OC[C@@H]3CCCN3C)c(Cl)c2)C1`, 8.09%. On the same count and under the same terms, in the case of `COc1ccc(C2CC(c3cccs3)=NN2C(=O)CNc2ccccc2F)cc1OC` (stereo unspecified) it was 2.76%.
